In PubChem BioAssay (Tox21):
Inconclusive results are not listed. Active and inactive are the calls of the source. Unless noted, calls come from the whole dose curve; as a rule, active = well fitted curve in the direction sought with a large enough effect in the repeat runs; inconclusive = weak or mixed curves; inactive = no such curve, though single readings can be large; an effect the other way counts as inactive or inconclusive.

Assays:
[1] = qHTS assay to identify small molecule antagonists of the glucocorticoid receptor (GR) signaling pathway - cell viability counter screen (AID 720693); note: nearly all actives have a fitted effect of over 55% in size
[2] = qHTS assay for identifying genotoxic compounds that show differential cytotoxicity against isogenic chicken DT40 cell lines with known DNA damage response pathways - wild type cell line (AID 743012); note: nearly all actives have a fitted effect of over 60% in size
Procedure, shortened: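 Using parental DT40 (300 cells/well), compounds delivered in DMSO incubate 40 h at 37 C/5% CO2. CellTiter-Glo reagent then stands 30 min at room temperature, and luminescence gives cell viability.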

[3] = qHTS assay for identifying genotoxic compounds that show differential cytotoxicity against isogenic chicken DT40 cell lines with known DNA damage response pathways - Rev3 mutant cell line (AID 743014); note: nearly all actives have a fitted effect of over 55% in size
[4] = qHTS assay for identifying genotoxic compounds that show differential cytotoxicity against isogenic chicken DT40 cell lines with known DNA damage response pathways - Rad54/Ku70 mutant cell line (AID 743015); note: nearly all actives have a fitted effect of over 60% in size
[5] = qHTS assay to identify small molecule antagonists of the androgen receptor (AR) signaling pathway - cell viability counter screen (AID 743033; note: nearly all actives have a fitted effect of over 45% in size)
[6] = qHTS assay to identify small molecule antagonists of the androgen receptor (AR) signaling pathway using the MDA cell line - cell viability counter screen (AID 743041; note: nearly all actives have a fitted effect of over 45% in size)
Procedure, shortened: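 Same-well cytotoxicity was assessed by CellTiter-Fluor in MDA-kb2 AR-luc cells after 16 h of compound treatment under R1881 agonism.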

[7] = qHTS assay to identify small molecule antagonists of the thyroid receptor (TR) signaling pathway - cell viability counter screen (AID 743064); note: nearly all actives have a fitted effect of over 50% in size
Procedure, shortened: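 Counter screen for cytotoxicity: compound plus T3 (1 nM final) on GH3.TRE-Luc cells, 23.5 h at 37 °C, then fluorescence viability readout with CellTiter-Fluor.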

[8] = qHTS assay to identify small molecule antagonists of the thyroid receptor (TR) signaling pathway (AID 743065); note: series mostly up to about 70 µM; nearly all actives have a fitted effect of over 55% in size
Procedure, shortened: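 GH3.TRE-Luc rat pituitary cells (two TREs driving luciferase) were dosed with compound, then stimulated with 1 nM T3 (final) for 23.5 h at 37 C. ONE-Glo luminescence was the read-out, with CellTiter-Fluor fluorescence as the cytotoxicity counter-screen.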

[9] = tested on: thyroid hormone receptor (rat, GH3 cells); test: qHTS assay to identify small molecule agonists of the thyroid receptor (TR) signaling pathway (AID 743066; calls by dose curve)
[10] = target: Estrogen receptor (Homo sapiens) (UniProt P03372); test: qHTS assay to identify small molecule antagonists of the estrogen receptor alpha (ER-alpha) signaling pathway (AID 743069; active = well fitted curve in the direction sought with a large enough effect in the signal ratio in the repeat runs, not every such curve was filed as active; the % refers to the signal ratio)
Procedure, shortened: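 Reporter cells (ER-alpha-bla, HEK293 background) are conditioned overnight in stripped-serum medium (2% charcoal-stripped FBS). Compound and 17beta-estradiol exposure runs 18 hr at 37C, 5% CO2.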

[11] = qHTS assay to identify small molecule antagonists of the estrogen receptor alpha (ER-alpha) signaling pathway - cell viability counter screen (AID 743074; calls by dose curve;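 note: HEK293 cells carrying ER-alpha-UAS-bla reporter stimulated with 17beta-estradiol; nearly all actives have a fitted effect of over 45% in size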)
[12] = target: Estrogen receptor (Homo sapiens) (UniProt P03372); test: qHTS assay to identify small molecule agonists of the estrogen receptor alpha (ER-alpha) signaling pathway (AID 743075; calls by dose curve;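 note: HEK293 GripTite cells with ER-alpha and UAS-driven beta-lactamase reporter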)
[13] = target: Estrogen receptor (Homo sapiens) (UniProt P03372); test: qHTS assay to identify small molecule agonists of the estrogen receptor alpha (ER-alpha) signaling pathway using the BG1 cell line (AID 743079); note: nearly all actives have a fitted effect of over 20% in size
[14] = qHTS assay to identify small molecule antagonists of the estrogen receptor alpha (ER-alpha) signaling pathway using the BG1 cell line (AID 743080; calls by dose curve;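 note: BG1 cells stimulated with 17beta-estradiol alongside compound; series mostly up to about 70 µM; nearly all actives have a fitted effect of over 25% in size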)
Procedure, shortened: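 Luciferase inhibition measured with ONE-Glo after 30 min at RT in BG1Luc4E2 cells given test compounds and 17beta-estradiol for 21.5 h at 37 C; CellTiter-Fluor viability read in the same wells beforehand.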

[15] = qHTS assay to identify small molecule antagonists of the estrogen receptor alpha (ER-alpha) signaling pathway using the BG1 cell line - cell viability counter screen (AID 743081);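 note: compound given together with 17beta-estradiol as the ER stimulus; series mostly up to about 70 µM; nearly all actives have a fitted effect of over 45% in size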
[16] = target: Aromatase (Homo sapiens) (UniProt P11511); test: qHTS assay to identify aromatase inhibitors (AID 743083); note: series mostly up to about 70 µM; nearly all actives have a fitted effect of over 55% in size
[17] = target: Androgen receptor (Homo sapiens) (UniProt P10275); test: qHTS assay to identify small molecule antagonists of the androgen receptor (AR) signaling pathway (AID 743035; active = well fitted inhibition curve with a large enough effect in the signal ratio in the repeat runs, not every such curve was filed as active; the % refers to the signal ratio)
Procedure, shortened: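 Using qHTS, AR-UAS-bla GripTite HEK293 cells received compound, then R1881, and were cultured 16 h at 37C/5% CO2 before a 2 h room-temperature LiveBLAzer B/G FRET substrate step and fluorescence measurement.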

[18] = target: Androgen receptor (Homo sapiens) (UniProt P10275); test: qHTS assay to identify small molecule agonists of the androgen receptor (AR) signaling pathway using the MDA cell line (AID 743040; note: nearly all actives have a fitted effect of over 20% in size)
Procedure, shortened: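 Human breast carcinoma MDA-kb2 reporter cells (MMTV-luc, AR/GR elements) were treated for 16 h at 37C in 0% CO2 following a 5 h settling period. Signal was quantified by ONE-Glo luminescence.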

[19] = target: Androgen receptor (Homo sapiens) (UniProt P10275); test: qHTS assay to identify small molecule antagonists of the androgen receptor (AR) signaling pathway using the MDA cell line (AID 743042; note: nearly all actives have a fitted effect of over 55% in size)
Procedure, shortened: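 MDA-kb2 breast carcinoma cells carrying MMTV-luciferase (AR/GR responsive) were co-treated with compounds and the agonist R1881 for 16 h at 37C. Inhibition read as ONE-Glo luminescence; CellTiter-Fluor fluorescence measured in parallel for cytotoxicity.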

[20] = target: Androgen receptor (Homo sapiens) (UniProt P10275); test: qHTS assay to identify small molecule agonists of the androgen receptor (AR) signaling pathway (AID 743036; active = well fitted activation curve with a large enough effect in the signal ratio in the repeat runs, with a control signal flat, not every such curve was filed as active; the % refers to the signal ratio)
Procedure, shortened: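 In this Tox21 qHTS, 2,000 HEK293 AR-bla cells per well were incubated with compounds for 16 h at 37C and 5% CO2. Fluorescence intensity was recorded 2 h after adding LiveBLAzer B/G FRET substrate at room temperature.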

Measured: Potency

Chain of Aromatase (Homo sapiens) (P11511 whole entry, looked up): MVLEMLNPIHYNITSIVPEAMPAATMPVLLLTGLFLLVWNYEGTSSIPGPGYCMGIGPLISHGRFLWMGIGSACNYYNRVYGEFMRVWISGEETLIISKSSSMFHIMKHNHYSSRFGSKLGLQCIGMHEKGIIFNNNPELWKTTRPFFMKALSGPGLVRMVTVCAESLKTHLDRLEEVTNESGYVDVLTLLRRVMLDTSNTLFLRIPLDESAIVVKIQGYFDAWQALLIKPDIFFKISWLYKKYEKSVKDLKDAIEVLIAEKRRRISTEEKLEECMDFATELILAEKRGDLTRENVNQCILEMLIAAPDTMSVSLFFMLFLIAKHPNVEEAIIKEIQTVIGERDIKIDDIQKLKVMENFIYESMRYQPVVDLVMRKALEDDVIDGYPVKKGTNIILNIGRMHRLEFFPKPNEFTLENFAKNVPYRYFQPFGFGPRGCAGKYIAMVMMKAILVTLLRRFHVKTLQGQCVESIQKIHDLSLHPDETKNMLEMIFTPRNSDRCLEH
Chain of Androgen receptor (Homo sapiens) (P10275 whole entry, looked up): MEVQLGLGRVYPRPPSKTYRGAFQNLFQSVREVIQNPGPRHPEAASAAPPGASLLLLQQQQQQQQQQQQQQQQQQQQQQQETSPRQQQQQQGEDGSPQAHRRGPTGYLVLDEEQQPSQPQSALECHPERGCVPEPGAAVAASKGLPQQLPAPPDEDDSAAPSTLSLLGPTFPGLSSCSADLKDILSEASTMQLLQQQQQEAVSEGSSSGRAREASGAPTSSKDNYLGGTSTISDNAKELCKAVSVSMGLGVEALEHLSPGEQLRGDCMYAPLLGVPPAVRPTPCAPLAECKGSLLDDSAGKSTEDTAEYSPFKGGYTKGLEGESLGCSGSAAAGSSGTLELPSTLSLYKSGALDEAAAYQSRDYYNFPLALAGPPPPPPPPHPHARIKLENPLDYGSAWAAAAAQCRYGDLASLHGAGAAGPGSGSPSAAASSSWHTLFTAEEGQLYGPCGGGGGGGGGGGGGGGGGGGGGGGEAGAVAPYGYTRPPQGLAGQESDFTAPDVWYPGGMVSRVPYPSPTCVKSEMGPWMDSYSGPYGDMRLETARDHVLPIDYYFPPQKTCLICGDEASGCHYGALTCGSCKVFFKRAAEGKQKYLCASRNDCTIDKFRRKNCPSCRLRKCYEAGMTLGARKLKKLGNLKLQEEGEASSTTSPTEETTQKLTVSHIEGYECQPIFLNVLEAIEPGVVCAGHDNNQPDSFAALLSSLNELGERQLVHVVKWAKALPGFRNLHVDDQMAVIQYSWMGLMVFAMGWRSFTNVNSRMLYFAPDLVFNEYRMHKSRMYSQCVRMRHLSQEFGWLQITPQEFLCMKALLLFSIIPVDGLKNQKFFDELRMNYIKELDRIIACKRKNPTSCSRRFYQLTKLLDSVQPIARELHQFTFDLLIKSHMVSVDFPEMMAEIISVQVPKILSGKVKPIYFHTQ
Chain of Estrogen receptor (Homo sapiens) (P03372 whole entry, looked up): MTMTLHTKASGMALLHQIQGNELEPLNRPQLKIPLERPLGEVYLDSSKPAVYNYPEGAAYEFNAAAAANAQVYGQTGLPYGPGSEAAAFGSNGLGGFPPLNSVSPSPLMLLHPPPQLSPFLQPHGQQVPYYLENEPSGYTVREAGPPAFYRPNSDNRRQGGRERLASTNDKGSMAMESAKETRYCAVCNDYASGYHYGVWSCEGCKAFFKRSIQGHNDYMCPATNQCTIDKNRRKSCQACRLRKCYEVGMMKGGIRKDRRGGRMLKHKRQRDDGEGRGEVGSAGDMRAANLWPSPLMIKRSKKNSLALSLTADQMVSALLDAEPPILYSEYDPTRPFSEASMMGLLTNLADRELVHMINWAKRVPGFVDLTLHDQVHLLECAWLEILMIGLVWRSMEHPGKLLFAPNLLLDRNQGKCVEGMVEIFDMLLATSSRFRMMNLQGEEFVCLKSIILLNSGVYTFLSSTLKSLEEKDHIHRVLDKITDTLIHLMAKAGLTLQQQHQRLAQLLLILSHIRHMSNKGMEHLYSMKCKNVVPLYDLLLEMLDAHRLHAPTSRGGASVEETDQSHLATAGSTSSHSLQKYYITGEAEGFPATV

C[C@H]1[C@@H](c2ccccc2)NC(=O)N1C
not listed: [17] | [18] | [19] | [20]
inactive: all other assays above

Cc1ccc(C(=O)O)cc1[N+](=O)[O-]
not listed: [20]
inactive: all other assays above

O=C1CCCCO1
not listed: [17] | [18] | [19] | [20]
inactive: all other assays above

O=C(O)CSCC(=O)NC1CCSC1=O (stereo not drawn)
not listed: [10] | [12] | [13] | [14] | [17]
inactive: all other assays above

O=C(O)CCCCCC(=O)O
not listed: [17] | [18] | [19] | [20]
inactive: all other assays above

CCOCCOCC
not listed: [17] | [18] | [19] | [20]
inactive: all other assays above

COP(=O)(O)OP(=O)(O)OC
not listed: [17] | [18] | [19] | [20]
inactive: all other assays above

OCC1CCC(CO)CC1 (stereo not drawn)
not listed: [10]
inactive: all other assays above
